PubChem BioAssay AID449762 (Southern Research Specialized Biocontainment Screening …, 2010)
“And” between values parts separate entries of the source, which are not always exact repeats. Equal values may be shown once. In all, about 330,000 compounds went through this assay and about 1,900 (0.58%) were called active. Roughly 4% stayed inconclusive and do not appear here. These entries were drawn from the full list. Measured potencies and affinities stand elsewhere. Unmarked numbers belong to inactive results. Cut-off read from the data, not from the text of the source: inconclusive = inhibition above about 70% without an active follow-up result; inactive = below that.

Assay: M. tuberculosis growth inhibition, HTS (AID 449762);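 note: bacterial growth assessed after seven days of incubation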
Settings: M. tuberculosis H37Rv growth inhibition, 7H9 media; at 25 µM; stronger effect = higher value

Row | Structure (SMILES) | inhibition
1 | CC(=O)N(c1ccc(Cl)cc1)c1cn(C(C)=O)c2ccccc12 | 8.81%
2 | CC(=O)n1cc(CO)c2ccccc21 | -8.42%
3 | COc1ccccc1N1CCN(C(=O)CCCn2nc(C)c([N+](=O)[O-])c2C)CC1 | 2.97%
4 | CCOc1ccc(C(=O)Nn2cnnc2)cc1 | 7.03%
5 | O=C(N/N=C/c1sc(=O)[nH]c1-[n+]1ccccc1)c1ccccc1[O-] | -8.63%
6 | CCOc1ccc(N2CC(=O)N(c3ccc(OCC)cc3)CC2=O)cc1 | -4.6%
7 | CCOc1ccc(N2C(=O)CNC2=S)cc1 | 0.76%
8 | O=C(COc1ccc(Br)cc1)c1ccc2c(c1)CCCC2 | 2.77%
9 | COc1cc(CN2CCC(n3nccc3NC(=O)c3ccccc3OC)CC2)ccc1F | 7.24%
10 | COc1cc(NC(=O)CN2CCN(c3ccccc3O)CC2)c(C)cc1[N+](=O)[O-] | -10.9%
11 | Cc1ccc(COc2ccsc2-c2n[nH]c(=S)n2C)cc1 | -10.5%
12 | CN(C)C(=O)CSc1nc2ccc(C(=O)c3ccccc3)cc2[nH]1 | 1.68%
13 | O=C(c1cccc([N+](=O)[O-])c1)N1CCOCC1 | 5.5%
14 | O=C(c1cccc(Cl)c1)N1CCN(c2ccc(N3CCOCC3)nn2)CC1 | 0.55%
15 | COc1ccc(N2CCN(C(=O)C3CC(=O)N(c4ccc(C)cc4)C3)CC2)cc1 (centres undefined) | 5.21%
16 | COc1cccc(CC2(CO)CCCN(Cc3ccccc3-c3ccco3)C2)c1 (centres undefined) | 5.57%
17 | COc1cccc(C(=O)Nc2cccc(NC(=O)c3cccs3)c2)c1 | 0.1%
18 | S=c1[nH]nc(-c2ccncc2)n1/N=C/c1cn(-c2ccccc2)nc1-c1ccccc1 | 1.85%
19 | O=C(CC1C(=O)NCCN1Cc1ccoc1)NCCc1ccc(Cl)cc1 (centres undefined) | -3.28%
20 | COC(=O)C1CSC(c2ccc(Cl)cc2)N1C(=O)c1ccccc1 (centres undefined) | 3.7%
21 | Cc1ccnc(N2CCC(C(=O)Nc3ccc4c(c3)OCO4)CC2)n1 | -6.75%
22 | CCCn1nnnc1NC(=O)c1cc(Br)ccc1OC | 14.5%
23 | CCCn1nnnc1NC(=O)COc1ccc(Cl)c(C)c1 | 0.41%
24 | O=C(COC(=O)COc1ccccc1)Nc1cccc([N+](=O)[O-])c1 | -0.12%

Row | Structure (SMILES) | inhibition
25 | COc1cc(OC)c(OC)cc1CCC(C)NC(=O)Cc1ccccc1 (centres undefined) | 2.6%
26 | CC(CCc1ccc(O)cc1)NCCC(c1ccccc1)c1ccccc1 (centres undefined) | 64.6%
27 | CCOc1ccc(NC(=O)NNC(=O)C2CCC(C(C)(C)C)CC2)cc1 (centres undefined) | -6.75%
28 | O=C(O)CCC(=O)Nc1ccccc1Oc1ccccc1 | -2.18%
29 | Cc1cc(C)cc(NC(=O)c2cccc(C(=O)Nc3cc(C)cc(C)c3)n2)c1 | 5.97%
30 | CN1C2CCC1/C(=C/c1cccn1C)C(=O)/C2=C\c1cccn1C | 10.6%
31 | CN1C2CCC1/C(=C\c1ccccc1F)C(=O)/C2=C/c1ccccc1F | 5.25%
32 | C=CCOc1ccc(CNCC2CCCO2)cc1 (centres undefined) | -1.36%
33 | Cc1noc(C)c1CSCC(=O)N(CC(C)C)c1c(N)n(Cc2ccccc2)c(=O)[nH]c1=O | -5.68%
34 | CC(=O)Nc1ccc(N2C(=O)c3ccc(S(=O)(=O)c4ccc(C(=O)O)cc4)cc3C2=O)cc1 | -2.44%
35 | COc1ccc(C(=O)ON=C2C=C(C)C(=O)C(C)=C2)cc1 | 63.5%
36 | COc1ccc(S(=O)(=O)N=C2C=C(C)C(=O)C(C)=C2)cc1 | -12.4%
37 | Cc1cc(C)n(C(=O)c2ccc(S(=O)(=O)N3CCOCC3)cc2)n1 | -3.21%
38 | COc1ccccc1NC(=O)COC(=O)/C=C/c1ccc(OC)c(OC)c1 | 24.8%
39 | COc1ccccc1OCCNC(=O)/C=C/c1ccc([N+](=O)[O-])cc1 | 2%
40 | Cn1c(=O)[nH]c(=O)c2c1nc(NCCCO)n2CCOc1ccccc1 | -8.75%
41 | O=C(c1cc2ccccc2o1)N(Cc1nnc(-c2ccccc2Cl)o1)C1CC1 | -0.85%
42 | O=C(C1=COCCO1)N(Cc1nnc(-c2ccccc2Cl)o1)C1CC1 | 1.25%
43 | CCOC(=O)N1CCN(C(=O)c2cc3ccc(OC)cc3[nH]2)CC1 | -1.51%
44 | COc1ccc(C(=S)N2CCC(C(N)=O)CC2)cc1Br | -5.29%
45 | CC1CCCC(C)N1CC(O)COc1ccc(Cl)cc1 (centres undefined) | -8.81%
46 | COc1cc(OC)c(C(=O)/C=C/c2ccc(OCc3ccccc3)c(OC)c2)c(OC)c1 | 55.4%
47 | CCOc1ccc(N=c2cc(-c3ccc(OC)cc3)oc3ccccc23)cc1 | 2.75%
48 | COc1ccc(-c2cc(=Nc3ccc(C)cc3)c3ccccc3o2)cc1 | 18.3%

Row | Structure (SMILES) | inhibition
49 | Nc1ccc(C(=O)OCc2nc3cc4ccccc4cc3[nH]2)cc1 | 3.37%
50 | Nc1ccc(C(=O)OCCCc2nc3ccccc3[nH]2)cc1 | 2.21%
51 | C/C=C(\C)CN1CCCC(CO)(Cc2ccccc2)C1 (centres undefined) | 12.6%
52 | Cc1nc(SCC(=O)N2CCNC2=O)c2ccccc2n1 | 0.14%
53 | CCCCCCNC(=O)C(C#N)c1nc2ccccc2nc1N1CCOCC1 (centres undefined) | 1%
54 | N#CC(C(=O)NCCc1ccccc1)c1nc2ccccc2nc1N1CCOCC1 (centres undefined) | 4.18%
55 | CCCc1cc(=O)[nH]c(SCC(=O)c2cc(C)n(C)c2C)n1 | 2.23%
56 | Cc1sc2c(c1C)CN(C(C)(C)C)CN2C(=O)c1ccccc1 | -8.66%
57 | COc1ccc(CCNc2nc(N3CCOCC3)nc(N3CCOCC3)n2)cc1OC | -5.04%
58 | COc1ccc(N2CCN(c3nc(NCCc4ccc(OC)c(OC)c4)nc(OC)n3)CC2)cc1 | -2.33%
59 | Cc1ccc(CNC(=O)CN(C)S(=O)(=O)c2cnc[nH]2)cc1 | -4.45%
60 | Cc1cccc(C)c1NC(=O)COc1ccccc1C(=O)Nc1ccc(Br)cn1 | 3.17%
61 | O=C(NC(=S)Nc1ccccc1Cl)C1CC1 | 11.2%
62 | COc1cc(NC(=O)C2CCN(S(=O)(=O)c3cccc4nonc34)CC2)cc(OC)c1 | 2.95%
63 | CCOC(=O)C(CC)Sc1ncnc2c1nnn2-c1ccc(F)cc1 (centres undefined) | -6.34%
64 | CCOC(=O)CC(=O)CSc1ncnc2c1nnn2-c1ccc(F)cc1 | -7.23%
65 | COC(=O)c1cc(NC(=O)C(C)c2ccc(CC(C)C)cc2)ccc1O (centres undefined) | 20.8%
66 | CC1CCCN(C(=O)COC(=O)c2cccc(NS(=O)(=O)c3ccccc3)c2)C1 (centres undefined) | -11.8%
67 | O=C(Cn1nnc(-c2ccccc2)n1)OCc1ccccc1 | -6.9%
68 | O=C(O)c1cccc(-c2nnn(Cc3ccccc3)n2)c1 | -10.4%
69 | CCCCc1nnc(NC(=O)C(=O)OCC)s1 | -3.95%
70 | Cc1ccsc1C(=O)Nc1cccc(-n2cnnn2)c1 | -0.76%
71 | CCN(CC)S(=O)(=O)c1ccc(/C=C/C(=O)OCC(=O)N(C(C)C)C(C)C)cc1 | 3.48%
72 | CCN(CC)S(=O)(=O)c1ccc(/C=C/C(=O)OCC(=O)N(C)C)cc1 | 4.6%

Row | Structure (SMILES) | inhibition
73 | COc1ccc(NC(=S)N(CCCN2CCCC(C)C2)Cc2cccs2)cc1 (centres undefined) | 6.16%
74 | N#Cc1ccc(Cn2ccnc2C(=O)Nc2ccccc2)cc1 | 0.04%
75 | CCN(CC)CCN1C(=O)C(=O)/C(=C(/O)c2ccc(S(=O)(=O)N3CCOCC3)cc2)C1c1ccc(C(C)C)cc1 (centres undefined) | 1.15%
76 | CCNCc1nc2cc(OC)c(OC)cc2c(=O)[nH]1 | 2.16%
77 | CCOC(=O)c1sc2nc(C)nc(SCC(=O)NC(C)CCc3ccccc3)c2c1C (centres undefined) | -5.1%
78 | CCOC(=O)c1sc2nc(C)nc(SC(C)C(=O)NC3CC3)c2c1C (centres undefined) | 44%
79 | O=C(c1ccc(F)cc1)C(CCCCCC(CN1CCOCC1)C(=O)c1ccc(F)cc1)CN1CCOCC1 (centres undefined) | 2%
80 | COc1ncnc2c1oc1ccccc12 | 6.25%
81 | c1cncc(-c2nc3c(ccc4ccccc43)[nH]2)c1 | -6.09%
82 | Nc1ccc(-c2nc3c(ccc4ccccc43)[nH]2)cc1 | 6.07%
83 | O=C(Nc1ccc(S(=O)(=O)Nc2ccnn2-c2ccccc2)cc1)C(F)(F)F | 56.7%
84 | CC(=O)NC(CC(=O)Nc1nc(-c2ccc(N(C)S(C)(=O)=O)cc2)cs1)c1ccccc1 (centres undefined) | -3.7%
85 | CC(C)Nc1nc(-c2ccccc2)nc(-n2ccnc2)n1 | 12.9%
86 | CCCCCNc1nc(-c2ccccc2)nc(-n2ccnc2)n1 | -1.97%
87 | CCCOc1ccc(-c2nnn(CC(=O)c3ccc4c(c3)OCCO4)n2)cc1 | -6.75%
88 | C=CCN1CC[C@]23c4c5ccc(O)c4OC2C(=O)CC[C@@]3(O)C1C5 (some centres undefined) | -3.13%
89 | C=CCN1CC[C@]23c4c5ccc(O)c4O[C@H]2C(=O)CC[C@@]3(O)[C@H]1C5 | 29.2% and -16.4%
90 | O=C(Nc1ccc(OCC(F)(F)C(F)F)c(C(F)(F)F)c1)c1ccccc1 | 3.85%
91 | COc1ccc(C(=O)Nc2ccc(OCC(F)(F)C(F)F)c(C(F)(F)F)c2)cc1OC | -1.87%
92 | COc1ccc(S(=O)(=O)N2CCOCC2)cc1NC(=O)CC1CCCC1 | -1.2%
93 | O=C(NCc1ccc(F)cc1)Nc1cccc(Cl)c1 | -4.36%
94 | CC(C)C(=O)Nc1ccc2c(c1)C(=O)N(CCC(=O)O)C2=O | 3.16%
